Results published in PubChem BioAssay AID1421 (Emory University Molecular Libraries Screening Center, 2008).
In all, about 1,300 compounds went through this assay and about 140 (11%) were called active. How the calls were made is not given here. These entries were drawn from the full list. Entries with a potency or affinity are not part of this list.

biological target: Prostaglandin E2 receptor EP2 subtype (Homo sapiens) (UniProt P43116); assay: EP2 receptor modulators, dose response, cell-based, human EP2, PGE2 EC50 shift (AID 1421); details: EP2-expressing cells, PGE2 EC50 shift by compound; at 20 µM
Sequence (P43116 whole entry, looked up): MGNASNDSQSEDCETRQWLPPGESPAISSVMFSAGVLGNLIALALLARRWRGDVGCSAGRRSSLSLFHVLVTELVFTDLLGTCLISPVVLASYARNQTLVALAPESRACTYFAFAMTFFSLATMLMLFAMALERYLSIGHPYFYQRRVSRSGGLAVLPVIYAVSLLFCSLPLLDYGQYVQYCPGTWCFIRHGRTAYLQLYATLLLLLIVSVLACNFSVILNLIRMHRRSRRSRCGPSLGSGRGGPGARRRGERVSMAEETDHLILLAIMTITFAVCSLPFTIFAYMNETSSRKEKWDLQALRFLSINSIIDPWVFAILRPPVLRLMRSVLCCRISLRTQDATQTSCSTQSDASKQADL

PGE2 EC50 with compound, inactive:
CC(=O)N1N=C2/C(=C/c3ccccc3)CCCC2C1c1ccccc1 (centres undefined) 0.44 nM
CCN=C1S/C(=C\c2ccc(O)c(OCC)c2)C(=O)N1CC 0.39 nM
CCCCOP(=O)(OCCCC)C(Nc1ccccc1)c1ccc2c(c1)OCO2 (centres undefined) 0.36 nM
CC(C)N(CCNC(=O)c1oc(=O)c2ccccc2c1-c1ccccc1)Cc1ccco1 0.81 nM
Oc1ccc(/C=N/N(Cc2ccccc2)c2ccccc2)cc1 0.73 nM
C/C(=N\N(Cc1ccccc1)c1ccccc1)c1cccnc1 0.37 nM
c1ccc(-c2ccccc2-c2nc(-c3cccnc3)no2)cc1 0.05 nM
Cc1scc(-c2n[nH]c(=S)n2Cc2ccccc2)c1C 0.54 nM
COc1ccc(N2CCN(c3nc4c(c(=O)n(C)c(=O)n4C)n3Cc3ccccc3)CC2)cc1 0.9 nM
Cc1ccccc1NC1=C(C(=O)c2ccccc2)N(C)S(=O)(=O)c2ccccc21 0.78 nM
Cc1cc(NC(=O)C2=C(O)c3ccccc3S(=O)(=O)N2C)no1 0.77 nM
CCOC(=O)CC(=O)CSc1nc(-c2ccc3c(c2)OCO3)cc(C(F)(F)F)c1C#N 1.22 nM
Cc1noc(C)c1CSc1nc2ccccc2c(=O)n1-c1ccc(F)cc1F 0.51 nM
Cc1noc(C)c1CSc1nc2ccccc2c(=O)n1-c1ccc(Cl)cc1 0.51 nM
CSc1nc(Oc2ccccc2)c2sccc2n1 0.62 nM
CCOC(=O)n1c(=O)n(Cc2ccc(Cl)c(Cl)c2)c2ccccc21 0.31 nM
COC(=O)c1cc(Br)c(=O)n(-c2nccs2)c1 17 nM
C=C(C)COc1ccc2c(c1)CC[C@@H]1[C@H]3C/C(=N/O)C(=O)[C@]3(C)CC[C@@H]21 0.41 nM
Cc1cccc(OC(=O)c2sc(Cl)nc2C)c1 0.61 nM
Cc1noc(C)c1CSc1ncnc2sc(C)c(C)c12 0.35 nM
O=C(Nc1ccc2c(c1)OCO2)c1cccc2c1C(=O)N(C1CCCCC1)C2 0.58 nM
CCc1nc(N2CCC(C)CC2)c2oc3ccccc3c2n1 0.32 nM
CCOP(=O)(OCC)c1nc(-c2cccc3ccccc23)oc1N1CCCCC1 0.42 nM
O=C(c1ccc2c(c1)OCO2)N(Cc1cccs1)C1(C(=O)NC2CCCCC2)CCCCC1 0.42 nM
O=C(COc1ccc(Br)cc1)Nc1ccc(-c2nnc(-c3ccco3)o2)cc1 0.53 nM
Cc1ccc2nc(N3CCC(C(=O)O)CC3)nc(-c3ccccc3)c2c1 0.5 nM
Cc1ccc(-n2c(Cc3cccc4ccccc34)n[nH]c2=S)c(C)c1 0.39 nM
CN(C)Cc1ccccc1Sc1cccc2ccccc12 0.37 nM
Cc1ccnc(SCC(=O)n2c3c(c4ccccc42)CC(C)CC3)n1 (centres undefined) 0.26 nM
COc1ccccc1-c1nnc(SCC(=O)c2ccc(C3CCCCC3)cc2)n1Cc1ccco1 0.46 nM
O=C(CN1CCN(Cc2ccccc2)CC1)Nc1ccccc1-c1ccccc1 0.83 nM
CCOC(=O)C1=NN(c2cccc(C)c2)C2(S1)SC(C(C)=O)=C(C)N2c1ccccc1 (centres undefined) 0.51 nM
Cc1ccccc1-n1c(Cn2c(=O)sc3ccccc32)nnc1SCC(=O)N1CCCC1 0.82 nM
Cc1cc(C)c2nc(N3CCCN(C(=O)c4ccco4)CC3)c(C#N)cc2c1 0.66 nM
COc1ccc(C2CC(c3cccs3)=NN2C(=O)c2ccc(Br)o2)cc1 (centres undefined) 0.71 nM
O=C1C2C3c4ccccc4C(c4ccccc43)C2c2nc3ccccc3n21 (centres undefined) 0.5 nM
COc1cc(C)c(NC(c2ccccc2)c2ccccc2)cc1OC 0.74 nM
c1ccc(-c2csc3ncnc(N4CCc5ccccc5C4)c23)cc1 0.28 nM
CCOC(=O)C(Cc1ccccc1)(NC(C)=O)C(=O)OCC 1.39 nM
O=C(O)CCCCCCCCCCCc1ccccc1 0.7 nM
O=c1c(O)c(-c2ccccc2)oc2ccc3occc3c12 0.43 nM
CCCCc1ccc(-n2c(Cc3cccs3)n[nH]c2=S)cc1 0.6 nM
CCCCc1n[nH]c(=S)n1Cc1ccc(Cl)cc1 0.62 nM
Cc1sc2ncnc(N(C)Cc3cccs3)c2c1C 0.78 nM
Cc1onc(-c2ccccc2)c1C(=O)N(Cc1ccco1)Cc1cccs1 0.49 nM
COc1cccc2[nH]c3c(N4CCCCC4)ncnc3c12 54.6 nM
O=C(c1cc2sccc2n1Cc1ccc(F)cc1)N1CCCc2ccccc21 0.27 nM
Cc1ccc(-c2nc3ccccc3nc2Cl)cc1 0.45 nM
CCOC(=O)c1c(NC(=O)CSC(=S)N(C)C)sc(C)c1C 0.55 nM
CCCOP(=O)(OCCC)C(Nc1cccc(C(F)(F)F)c1)c1ccc(C)cc1 (centres undefined) 0.23 nM
CCOP(=O)(OCC)c1nc(-c2cccc3ccccc23)oc1NCCc1ccc(OC)cc1 0.72 nM
CCOP(=O)(OCC)c1nc(-c2cccc3ccccc23)oc1NCc1ccccc1 0.31 nM
CCOC(=O)c1c(NC(=O)CN2C(=O)NC3(CCCCCC3)C2=O)sc(C)c1-c1ccc(C)cc1 0.74 nM
CCOP(=O)(OCC)c1nc(-c2ccc(C)cc2)oc1NCc1ccccc1 0.46 nM
Cc1ccccc1Nc1c(-c2ccccn2)nc2ccccn12 0.67 nM
COC(=O)c1cc2ccsc2n1Cc1ccccc1F 0.49 nM
CSc1nc(Sc2ccccc2Cl)c2ccccc2n1 0.41 nM
CCOC(=O)c1ccccc1NC(=O)CSc1ncc(C(=O)OCC)c(N)n1 0.55 nM
Cc1ccc(S(=O)(=O)n2c3ccc(F)cc3c3nc(C)sc32)cc1 0.2 nM
